Among all 2,300 compounds or so, about 1,200 (52%) were called active. Not shown: some 34% with an inconclusive outcome. The set was probably picked from earlier hits. This is one part of the list. Values without a mark were called inactive. Calls follow the shape of the dose curve; as a rule, active = well fitted inhibition curve with a large enough effect; inconclusive = small, poorly fitted or top-dose-only effect, or effect the other way; inactive = no such curve, though single readings can be large or run the other way.
Assay: Confirmation screen for delayed death inhibitors of the malarial parasite plastid, 48 hour incubation; also: nearly all actives have a fitted effect of over 65% in size
Conditions: P. falciparum-infected erythrocytes, luciferase growth; series mostly up to 28.7 µM; activity change, negative = inhibition: at the top concentration
Summary of the method: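 Erythrocytes infected with luciferase-expressing P. falciparum (2% hematocrit, 0.1% parasitemia) incubated with compounds 48 hours at 37 C, 5% CO2, in RPMI/Albumax. Growth inhibition scored as reduced luminescence after detection reagent.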
% is scaled to controls: 0 for no effect and ±100 for the full control effect; potency is read from the fitted curve at half-maximal effect.

Row | SMILES | activity change, negative = inhibition | Potency
1 | COc1ccccc1NC(=O)c1ccc2nc(-c3ccccc3)c(-c3ccccc3)nc2c1 | 1.49% | 
2 | Cc1ccc(SCC(=O)Nc2ccccc2C(=O)O)cc1 | 8.96% | 
3 | COc1cc(NCc2ccc3nc(N)nc(N)c3c2C)cc(OC)c1OC |  | 0.316 µM (active)
4 | CC(C)=N/N=C1/NC(=O)C(Cc2ccccc2)S1 (stereo not given) |  | 11.2 µM (active)
5 | Clc1ccc(-c2c[n+](Cc3ccc(Br)cc3)c3n2CCCCC3)cc1 |  | 0.199 µM (active)
6 | CN1c2ccccc2C(C)(C)C12CC(c1ccc(S(=O)(=O)N3CCCCC3)cc1)=NO2 (stereo not given) |  | 5.62 µM (active)
7 | CCOc1ccccc1C(=O)NCC(=O)NCCc1ccc(S(N)(=O)=O)cc1 | -5.73% | 
8 | CCCSc1ccc(-c2nn(-c3ccccc3)cc2/C=C(/C#N)C(=O)NCCCOC)cc1 |  | 5.62 µM (active)
9 | Cc1ccc(S(=O)(=O)N2CCN(c3ccc(C(=O)N4CCOCC4)cc3[N+](=O)[O-])CC2)cc1 |  | 7.08 µM (active)
10 | CCOc1ccc(NC(=O)CC2C(=O)N(c3ccccc3)C(=O)N2CCOC)cc1 (stereo not given) | -1.36% | 
11 | COC(=O)C1=C(C)Nc2ncnn2C1c1ccccn1 (stereo not given) | -2.2% | 
12 | CCn1c2ccccc2c2cc(/C=N/n3cn[nH]c3=S)ccc21 |  | 12.6 µM (active)
13 | Cc1ccc(CN2CCCCC2C(=O)Nc2ccc(Oc3cccnc3)cc2)o1 (stereo not given) |  | 11.2 µM (active)
14 | COc1ccc(Cn2c(-c3ccc(Br)cc3)c[n+]3ccccc23)cc1 |  | 1.26 µM (active)
15 | Cc1ccc(CN(Cc2ccccn2)C(=O)Nc2ccc(C)c(C)c2)cc1 |  | 14.1 µM (active)
16 | CC1(CCc2ccc3c(c2)OCO3)NCCc2c1[nH]c1ccccc21 (stereo not given) |  | 8.91 µM (active)
17 | CCC(CC)COC(=O)C1=C(C)NC(=O)NC1c1ccccc1Br (stereo not given) |  | 12.6 µM (active)
18 | Cc1oc(/C=N/NS(=O)(=O)c2ccccc2)cc1Br | 0.292% | 
19 | C=CCNC(=O)c1onc(CSc2cccc3ccccc23)c1C(=O)O | 13.7% | 
20 | O=C(CCN1C(=O)/C(=C/c2ccccc2)SC1=S)NCCc1ccc(O)cc1 | -6.1% | 

Row | SMILES | activity change, negative = inhibition | Potency
21 | COc1ccc(C(=O)NC2CCCc3c2cnn3-c2cccc(C)c2C)o1 (stereo not given) |  | 12.6 µM (active)
22 | COc1cc(/C=C2\CC(C(C)(C)C)C/C(=C\c3cc(OC)c(OC)c(OC)c3)C2=O)cc(OC)c1OC (stereo not given) |  | 5.01 µM (active)
23 | O=C(c1ccccc1)N1CCCC(c2ccc(Cl)cc2)=N1 |  | 15.8 µM (active)
24 | CCCc1ccc(C(=O)NC(=O)c2ccccc2O)cc1 |  | 0.501 µM (active)
25 | COc1ccc(C#Cc2ccc3c(=O)c4ccccc4n(C)c3c2)cc1 |  | 10 µM (active)
26 | Cc1ccc2c(c1)c1c3n2CCN(C(=O)CCl)C3CCC1 (stereo not given) |  | 12.6 µM (active)
27 | Cc1cccc(N2CCN(S(=O)(=O)c3ccc4c(c3)NC(=O)CO4)CC2)c1C |  | 15.8 µM (active)
28 | O=C(Nc1ccccc1SCC1CSc2nc3ccccc3c(=O)n21)c1cccc(Cl)c1 (stereo not given) |  | 11.2 µM (active)
29 | COC(=O)c1ccccc1SC1CC(=O)N(c2ccccc2)C1=O (stereo not given) | -4.09% | 
30 | COc1cc(Cn2nnc3ccccc32)ccc1O |  | 12.6 µM (active)
31 | O=C(NC1CCC1)C1CCC(=O)N(Cc2ccccc2F)C1 (stereo not given) | -11.4% | 
32 | Cc1ccc(NC(=O)c2ccc3c(SCC(=O)O)c4c(nc3c2)CCCC4)c(Br)c1 |  | 11.2 µM (active)
33 | N=C1S/C(=C\c2ccco2)C(=O)N1c1nccs1 |  | 14.1 µM (active)
34 | CC(=O)c1ccc(NC(=O)C2Cc3ccccc3CN2C(=O)c2ccccc2)cc1 (stereo not given) |  | 14.1 µM (active)
35 | O=Cc1s/c(=N\S(=O)(=O)c2ccccc2)n(CCCCl)c1Cl | -12.4% | 
36 | CC(C)C[C@H](NC(=O)c1nc[nH]c1C(=O)N1CCN(C(=O)OC(C)(C)C)CC1)C(=O)OC(C)(C)C |  | 11.2 µM (active)
37 | COc1ccc(C(=O)CSc2nnc(C3CCCCC3)n2N)c(OC)c1 |  | 8.91 µM (active)
38 | CC(C)(C)OC(=O)[C@H](Cc1ccccc1)NC(=O)c1nc[nH]c1C(=O)N1CCN(C(=O)OC(C)(C)C)CC1 |  | 12.6 µM (active)
39 | COc1cccc([C@@H]2Oc3ccc(OC)cc3C(=O)[C@H]2O)c1 |  | 7.94 µM (active)
40 | Cc1occc1C(=O)NC1CCCN(Cc2ccc(CC(C)C)cc2)C1 (stereo not given) |  | 14.1 µM (active)

Row | SMILES | activity change, negative = inhibition | Potency
41 | CSc1nnc2c3ccccc3n(CCc3ccccc3)c2n1 |  | 15.8 µM (active)
42 | O=C(Nc1ccc(N2CCCCC2)c(Cl)c1)c1cccnc1 |  | 11.2 µM (active)
43 | C=CCN1C(=O)[C@@H]2Cc3c([nH]c4ccccc34)C(c3ccc(O)cc3)N2C1=S (stereo not given in full) |  | 12.6 µM (active)
44 | CCC(C)[C@H](NC(=O)NCCCOC(C)C)C(=O)OC (stereo not given in full) | 0.984% | 
45 | O=C(NC1CCS(=O)(=O)C1)/C(=C\c1ccc(F)cc1)NC(=O)c1ccccc1 (stereo not given) |  | 15.8 µM (active)
46 | COc1ccc(-c2cc(C)no2)cc1S(=O)(=O)Nc1cccc(CN2CCCC2)c1 |  | 14.1 µM (active)
47 | C=CCC1(O)C(=O)N2C(=C1C(=O)OCC)c1ccc3ccccc3c1CC2(C)C (stereo not given) |  | 11.2 µM (active)
48 | Cc1cccc(N(Cc2ccccc2)C(=O)CN2C(=O)NC3(CCCCC3C)C2=O)c1 (stereo not given) |  | 12.6 µM (active)
49 | COc1ccccc1N1CCN(S(=O)(=O)c2ccc(-n3cnnn3)cc2)CC1 | -28% | 
50 | O=C(COc1cc2oc(=O)c3c(c2cc1Cl)CCC3)NCC(O)c1ccccc1 (stereo not given) |  | 11.2 µM (active)
51 | CCOc1ccccc1NC(=O)C(CC)Sc1nc2ccsc2c(=O)n1CCC(=O)O (stereo not given) |  | 12.6 µM (active)
52 | CC(=O)Nc1ccc(Nc2nnc(-c3ccc(C)c(S(=O)(=O)NCC4CCCO4)c3)c3ccccc23)cc1 (stereo not given) | -0.717% | 
53 | Cc1ccc(-n2c(Cl)c(Cl)nc(Cl)c2=O)cc1 |  | 12.6 µM (active)
54 | Cc1c(NC(=O)C(C)Sc2nccn2C)c(=O)n(-c2ccccc2)n1C (stereo not given) | -5.16% | 
55 | Cc1cc(C(=O)N2CCCC(N3CCN(c4cccc(C(F)(F)F)c4)CC3)C2)c(C)o1 (stereo not given) |  | 12.6 µM (active)
56 | O=C(Nc1nc(-c2ccccn2)cs1)C1COc2ccccc2O1 (stereo not given) |  | 6.31 µM (active)
57 | CN(C)c1ccc(CN(C(=O)c2ccccc2Br)C2CCS(=O)(=O)C2)cc1 (stereo not given) |  | 14.1 µM (active)
58 | CC(=O)Nc1cccc(C(=O)/C=C/c2ccc(Br)cc2)c1 |  | 14.1 µM (active)
59 | CC(Sc1nc2cc(Cl)ccc2s1)C(=O)Nc1cccc(S(=O)(=O)N2CCOCC2)c1 (stereo not given) |  | 12.6 µM (active)
60 | Cc1[nH]c(C)c(S(=O)(=O)N2CCN(c3cccc(C(F)(F)F)c3)CC2)c1C(=O)N1CCCCC1 | -17.5% | 

Reference: PubChem BioAssay AID504850 (National Center for Advancing Translational Sciences (NCATS), 2011)
